In PubChem BioAssay AID743498 (The Scripps Research Institute Molecular Screening Center, 2014):
Unmarked numbers belong to inactive results. Activity calls are given as the source filed them.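 The calls were made as follows: active = IC50, the dose giving half inhibition, at or below 10 µM; inactive = IC50 above 10 µM.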

Assay: displacement of TO-PRO-1 from d(CAG) DNA duplex, late-stage follow-up, counter-screen for r(CAG) RNA repeat binder project, biochemical, fluorescence, 5'CAG/3'GTC DNA, powders, MedChem round 1 (AID 743498)
Details: DNA d(CAG) repeat TO-PRO-1 dye displacement
With `O=C(/C=C/c1cn(-c2ccccc2)nc1-c1ccccc1)Nc1cc(S(=O)(=O)N2CCCC2)ccc1Cl` the IC50 was over 29.9 µM. With `CCN(c1ccccc1)S(=O)(=O)c1ccc(NC(=O)c2oc3ccc(F)cc3c2C)cc1` the IC50 was over 29.9 µM. For `CN(C)CCCNC(=O)/C=C/c1cn(-c2ccccc2)nc1-c1ccccc1`, the IC50 was over 29.9 µM. `Cc1c(C(=O)Nc2ccc(S(=O)(=O)NCCCN3CCOCC3)cc2)oc2ccc(F)cc12` showed an IC50 of over 29.9 µM. `CCN1CCN(C(=O)/C=C/c2cn(-c3ccccc3)nc2-c2ccccc2)CC1` gave an IC50 of over 29.9 µM. With `NS(=O)(=O)c1ccc(NC(=O)/C=C/c2cn(-c3ccccc3)nc2-c2cccc(Cl)c2)cc1` the IC50 was over 29.9 µM. With `CN1C(=O)/C(=C/c2cn(-c3ccccc3)nc2-c2ccccc2)c2ccccc21` the IC50 was over 29.9 µM. In the case of `N#C/C(=C/c1cn(Cc2ccccc2)nc1-c1cccnc1)C(=O)Nc1ccc(C(=O)O)cc1`, the IC50 is reported as over 29.9 µM. `NC(=O)c1cc(NC(=O)/C=C/c2cn(-c3ccccc3)nc2-c2ccc(F)cc2)c(F)cc1F` showed an IC50 of over 29.9 µM. With `CC(=O)NS(=O)(=O)c1ccc(NC(=O)/C=C/c2cn(-c3ccccc3)nc2-c2ccccc2)cc1` the IC50 was 3.6 µM (active). Compound `Cc1ccc(-c2nn(-c3ccccc3)cc2/C=C/C(=O)Nc2ccc(S(N)(=O)=O)cc2)cc1` has an IC50 of over 29.9 µM. Work on `O=C(/C=C/c1cn(-c2ccccc2)nc1-c1ccccc1)NCCc1c[nH]c2ccccc12` yielded an IC50 of over 29.9 µM. `Cc1c(C(=O)Nc2ccc(S(=O)(=O)Nc3ncccn3)cc2)oc2ccc(F)cc12` showed an IC50 of over 29.9 µM. Compound `O=C(/C=C/c1cn(-c2ccccc2)nc1-c1ccccc1)N1CCN(CC(=O)N2CCCC2)CC1` has an IC50 of over 29.9 µM. `CNC(=O)Cc1ccc(NC(=O)/C=C/c2cn(-c3ccccc3)nc2-c2ccc(F)cc2)cc1` gave an IC50 of over 29.9 µM. Compound `COc1ccc(NC(=O)/C=C/c2cn(-c3ccccc3)nc2-c2ccc(OC)cc2)cc1` has an IC50 of over 29.9 µM. In the case of `COc1ccc(-c2nn(-c3ccccc3)cc2/C=C/C(=O)Nc2cccc(NC(C)=O)c2)cc1OC`, the IC50 is reported as over 29.9 µM. In the case of `CN1CCC(N(C)C(=O)/C=C/c2cn(-c3ccccc3)nc2-c2ccccc2)CC1`, the IC50 is reported as over 29.9 µM. Work on `O=C(/C=C/c1cn(-c2ccccc2)nc1-c1ccccc1)NCCO` yielded an IC50 of over 29.9 µM. For `N#C/C(=C/c1cn(-c2ccccc2)nc1-c1cccnc1)C(=O)Nc1ccc(C(=O)O)cc1`, the IC50 was 28.6 µM. Work on `CN(C)C(=O)C1CCN(C(=O)/C=C/c2cn(-c3ccccc3)nc2-c2ccccc2)CC1` yielded an IC50 of over 29.9 µM. Work on `CCN(CC)C(=O)/C=C/c1cn(-c2ccccc2)nc1-c1ccccc1` yielded an IC50 of over 29.9 µM. With `COC(=O)c1ccc(NC(=O)/C=C/c2cn(CCC#N)nc2-c2ccc(F)cc2)cc1` the IC50 was over 29.9 µM. For `O=C(/C=C/c1cn(-c2ccccc2)nc1-c1ccc2ccccc2c1)Nc1ccc(C(=O)O)cc1`, the IC50 was 3.53 µM (active). In the case of `COc1ccc(-c2nn(-c3ccccc3)cc2/C=C/C(=O)Nc2ccc(C(=O)O)cc2)cc1`, the IC50 is reported as 3.83 µM (active). With `Cc1ccc(-c2nn(-c3ccccc3)cc2/C=C/C(=O)Nc2cccc(S(N)(=O)=O)c2)cc1` the IC50 was over 29.9 µM. With `O=C(/C=C/c1cn(-c2ccccc2)nc1-c1ccccc1)NCc1ccccc1` the IC50 was over 29.9 µM. In the case of `Cc1c(C(=O)Nc2ccc(S(=O)(=O)N(C)Cc3ccccc3)cc2)oc2ccc(F)cc12`, the IC50 is reported as over 29.9 µM. For `O=C(/C=C\c1cn(-c2ccccc2)nc1-c1ccc(F)cc1)Nc1ccc(C(=O)O)cc1`, the IC50 was 4.76 µM (active). In the case of `CS(=O)(=O)Nc1cc(NC(=O)/C=C/c2cn(-c3ccccc3)nc2-c2ccccc2)ccc1F`, the IC50 is reported as 12.2 µM. In the case of `CCOC(=O)N1CCC(NC(=O)/C=C/c2cn(-c3ccccc3)nc2-c2ccccc2)CC1`, the IC50 is reported as over 29.9 µM.
